This passage reports Inhibition results from ChEMBL document CHEMBL4513155, “CO-ADD screening of University of Sydney (Australia) compounds” (2021).

For one assay, the system named is Klebsiella pneumoniae. Conditions: Concentration 32 ug.mL-1; ASSAY_TEST Inhibition of Bacterial Growth; detection method Absorption (OD600); MEDIA CAMHB; plate type 384well; NBS; CORNING #3640; time 18 hr.
In a further assay the test system is Candida albicans. Conditions: 32 ug/mL.
A further assay deals with Cryptococcus neoformans. To be noted: Concentration 32 ug.mL-1; ASSAY_TEST Inhibition of Fungal Growth; detection method Resazurin; Absorption (OD600-OD570); plate type 384well; NBS; CORNING #3640.

Potency and affinity values are given separately.

As a reminder, the Inhibition is the drop in the measured response relative to a control, in per cent. `Fc1ccc(CCOc2cncc3nnc(-c4ccc(C(F)(F)F)nc4)n23)cc1F`: the Inhibition in the assay on Klebsiella pneumoniae was -0.34%; in the assay with Candida albicans it was 2.23%; in the assay on Cryptococcus neoformans it was -5.49%.
Consider `CN(C)C(COc1cncc2nnc(-c3ccc(C#N)cc3)n12)c1ccc(F)c(F)c1` (stereo unspecified), for which the Inhibition was 3.41% in the assay with Klebsiella pneumoniae, 5.98% in the assay with Candida albicans and -16.61% in the assay with Cryptococcus neoformans.
On the same counts, the results for `N#Cc1ccc(-c2nnc3cncc(OCC(O)c4ccc(F)c(F)c4)n23)cc1` (stereo unspecified) are -1.23%, 4.19% and -9.99%.
Turning to `Fc1ccc(CCOc2cncc3nnc(-c4ccc(Cl)cc4)n23)cc1F`, the values for the Inhibition with Klebsiella pneumoniae, with Candida albicans and with Cryptococcus neoformans were -4.32%, 7.82% and -0.27%, respectively.
Taken in the same sequence, the figures for `O.O=C1c2cccc3c(-n4cc(CN5CCCNCCN(Cc6cn(-c7ccc8c9c(cccc79)C(=O)N(CCCO)C8=O)nn6)CCCNCC5)nn4)ccc(c23)C(=O)N1CCCO.[Cl-].[Cl-].[Zn+2]` were 2.32%, 7.28% and -0.18%.
On the same counts, the results for `COC(COc1cncc2nnc(-c3ccc(C#N)cc3)n12)c1ccc(F)c(F)c1` (stereo unspecified) are -1.15%, 2.84% and -10.36%.
Taken in the same sequence, the figures for `CCN1C(=O)c2cccc3c(-c4cn(CCN5CCCNCCN(CCn6cc([C@]7(O)CC[C@H]8[C@@H]9CCc%10cc(O)ccc%10[C@H]9CC[C@@]87C)nn6)CCCNCC5)nn4)ccc(c23)C1=O.OCCN1CCN(CCCN2c3ccccc3Sc3ccc(Cl)cc32)CC1.[O-][Cl+3]([O-])([O-])[O-].[O-][Cl+3]([O-])([O-])[O-].[Zn+2]` were -7.97%, 5.51% and 7.03%.
